Laboratory results reported in the supplement of paper PMC12297408.
Where a name gives a salt, the structure may show the parent alone. Unmarked numbers belong to inactive results.

Tested on: Plasmodium falciparum NF54/iGP1_RE9H ulg8 stage V gametocytes
Test: gametocyte viability (luciferase signal relative to DMSO control) (% of DMSO control); higher = less gametocytocidal activity, active = 50 or less
Conditions: exposure time: 72 h
Outline: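 NF54/iGP1_RE9Hulg8 stage V gametocytes (day 12; ~2.5% gametocytemia, 3% hematocrit) were incubated with compounds at 10 µM or 1 µM final, in one well each, for 72 h at 37 °C in medium with 0.5% Albumax II. Luminescence after D-luciferin addition was read on an IVIS Lumina II. Viability refers to the mean of plate DMSO vehicle wells.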

Structure (SMILES) | gametocyte viability (concentration: 1 µM) | gametocyte viability (concentration: 10 µM)
CCCCCCCCCCCCCCCC(=O)OC(CC(=O)[O-])C[N+](C)(C)C (racemic) [Palmitoyl-DL-carnitine] | 100 | 108
Oc1cccc(-c2nc(N3CCOCC3)c3oc4ncccc4c3n2)c1 | 115 | 111
Nc1ncnc2c1c(-c1cnc3[nH]ccc3c1)nn2C1CCCC1 | 101 | 116
NC(N)=NCCNS(=O)(=O)c1cccc2cnccc12 | 107 | 107
C[C@@H](Oc1cc(-n2cnc3ccc(CN4CCN(C)CC4)cc32)sc1C(N)=O)c1ccccc1C(F)(F)F | 103 | 81.6
O=c1c(-c2ccc(O)cc2)coc2cc(O)ccc12 [Daidzein] | 116 | 109
N#CC(=Cc1ccc2[nH]ccc2c1)C(N)=C(C#N)C#N | 100 | 104
c1cncc(CN2CCC(n3ncc4c(N5CCOCC5)nc(-c5ccc6[nH]ccc6c5)nc43)CC2)c1 | 95.7 | 103
O=C(O)c1ccc2nc(-c3ccccc3)c(-c3ccccc3)nc2c1 | 98.6 | 95.2
Cc1ccc(S(=O)(=O)/C=C/C#N)cc1 | 103 | 3.38 (active)
Cc1ccc(S(=O)(=O)Nc2nc3ccccc3nc2Nc2ccc3nsnc3c2)cc1 | 87.4 | 103
CCC[C@H](NC(=O)/C(C#N)=C/c1cccc(Br)n1)c1ccccc1 | 114 | 106
C=CC(=O)c1ccc2ccccc2c1 | 101 | 106
C[C@@H](Oc1cc(-c2cnn(C3CCNCC3)c2)cnc1N)c1c(Cl)ccc(F)c1Cl | 88.7 | 30.2 (active)
CCN1CCN(Cc2ccc(-c3cc4c(N[C@H](C)c5ccccc5)ncnc4[nH]3)cc2)CC1 | 96.1 | 52.6
N=C(N)NC(=N)NCCc1ccccc1 [Phenformin hydrochloride] | 99.9 | 111

Structure (SMILES) | gametocyte viability (concentration: 1 µM) | gametocyte viability (concentration: 10 µM)
Cc1ccc(-c2nn(C(C)(C)C)c3ncnc(N)c23)cc1 | 103 | 105
CN(C)C1CCN(C(=O)c2ccc(NC(=O)Nc3ccc(-c4nc(N5CCOCC5)nc(N5CCOCC5)n4)cc3)cc2)CC1 | 102 | 107
NC(=O)c1ccc(N(C(N)=O)c2c(F)cccc2F)nc1-c1ccc(F)cc1F | 99.2 | 103
CCOc1cc2ncc(C#N)c(Nc3ccc(F)c(Cl)c3)c2cc1NC(=O)/C=C/CN(C)C [Pelitinib (EKB-569)] | 85.3 | 99.8
Cn1cnc2c(NCc3ccccc3)nc(NCCO)nc21 [Olomoucine] | 95.2 | 91.5
COc1ccc(S(=O)(=O)N(C(C)=O)c2ccccc2/C=C/c2cc[n+]([O-])cc2)cc1 | 98 | 112
CC1CNCCN1S(=O)(=O)c1cccc2cnccc12 (centres undefined) | 97.5 | 97.9
C#Cc1cccc(Nc2ncnc3cc(OCCOC)c(OCCOC)cc23)c1 [Erlotinib HCl] | 86.2 | 82.4
Cc1[nH]nc2ccc(-c3cncc(OC[C@@H](N)Cc4ccccc4)c3)cc12 | 101 | 104
COc1ccc(-c2ccc3c(N4CCOCC4)nc(N4C[C@@H](C)O[C@@H](C)C4)nc3n2)cc1CO | 97.1 | 108
Clc1ccc(Nc2nnc(Cc3ccncc3)c3ccccc23)cc1 [Vatalanib dihydrochloride (PTK787)] | 111 | 115
COc1cc(N2CCC(N3CCN(C)CC3)CC2)ccc1Nc1ncc(Cl)c(Nc2ccccc2S(=O)(=O)C(C)C)n1 | 73.9 | 41.9 (active)
Cc1cc(C(C)Nc2ccccc2)c2nc(N3CCOCC3)cc(=O)n2c1 (centres undefined) | 90.1 | 89
Cc1c(CN2CCN(C(=O)[C@H](C)O)CC2)sc2c(N3CCOCC3)nc(-c3cnc(N)nc3)nc12 | 106 | 109
CCS(=O)(=O)Nc1ccc2[nH]c(O)c(C(=Nc3ccc(CN4CCCCC4)cc3)c3ccccc3)c2c1 [Hesperadin] | 110 | 108
O=S(=O)(c1cccc2cnccc12)N1CCCNCC1 | 101 | 110
